Among the data in PubChem BioAssay (NCI) are growth values, retold here.

Among the test systems are SR leukemia; RPMI-8226 leukemia; OVCAR-8 ovarian; OVCAR-5 ovarian; OVCAR-4 ovarian; SK-OV-3 ovarian; IGROV1 ovarian; OVCAR-3 ovarian; HS 578T breast; NCI/ADR-RES ovarian; T-47D breast; BT-549 breast; MDA-MB-435 melanoma; SW-620 colon; MCF7 breast; HCT-116 colon; HCC-2998 colon; KM12 colon.
Common to all, as to experiment: NCI-60 one-dose screen, 48 h (100 = growth as untreated, 0 = no growth, -100 = all killed)
Details in all cases: 10 µM

This is part of a sample that, as a whole, favours compounds with a hit. Of some 83,000 tested, about 20% had one in any assay.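 Plates (96-well) were seeded with cells, treated with compound at one concentration, and incubated for 48 hours before percent growth was determined.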 Unmarked numbers belong to inactive results. The source made the active and inactive calls. The calls were made as follows: active = growth percent below 10; inactive = the rest.

Take `O=C(N/N=c1/ccoc2cccnc12)N1CCN(c2ncccn2)CC1`: the growth is 20.6% in the assay with SR leukemia; 30.6% in the assay on RPMI-8226 leukemia; 25.3% in the assay on OVCAR-8 ovarian; 50% with OVCAR-5 ovarian; 18.3% with OVCAR-4 ovarian; 15.4% in the assay with SK-OV-3 ovarian. For the same compound, the growth in the assay with IGROV1 ovarian is 31.4%; in the assay with OVCAR-3 ovarian, 30.6%; in the assay with HS 578T breast it was 51.4%; in the assay with NCI/ADR-RES ovarian it was 10.1%; in the assay with T-47D breast, 9.29% (active); in the assay with BT-549 breast it was 47.9%. The growth in the assay on MDA-MB-435 melanoma was 34.9%; in the assay on SW-620 colon, 33.1%; with MCF7 breast, 11.2%; in the assay with HCT-116 colon, 16%; with HCC-2998 colon, 26.1%; with KM12 colon, 24.7%.

With `C[N+]1=C(/C=C/c2ccc(I)cc2)C(C)(C)c2ccccc21`, the growth in the assay on SR leukemia is -8.97% (active); with RPMI-8226 leukemia, 71.8%; with OVCAR-8 ovarian it was 67.5%; in the assay on OVCAR-5 ovarian, 90.1%; in the assay on OVCAR-4 ovarian, 109%; with SK-OV-3 ovarian, 107%. The growth was 92.3% in the assay on IGROV1 ovarian; 34.4% in the assay on OVCAR-3 ovarian; 101% in the assay on HS 578T breast; 101% in the assay with NCI/ADR-RES ovarian; 89.3% with T-47D breast; 93% with BT-549 breast. The growth in the assay with MDA-MB-435 melanoma is 75.7%; with SW-620 colon it was 51.5%; in the assay with MCF7 breast it was 87.7%; with HCT-116 colon, 87.2%; in the assay on HCC-2998 colon it was 103%; in the assay with KM12 colon it was 88.9%.

As for `COc1ccc(C2=NNC(c3sc(Cl)nc3Cl)C2)cc1` (configuration not stated), the growth in the assay with SR leukemia is 2.77% (active); in the assay with RPMI-8226 leukemia, 81%; with OVCAR-8 ovarian it was 70.3%; in the assay on OVCAR-5 ovarian, 123%; in the assay on OVCAR-4 ovarian, 80.5%; in the assay with SK-OV-3 ovarian it was 90%. Further, the growth in the assay on IGROV1 ovarian was 63.3%; in the assay with OVCAR-3 ovarian, 61.9%; in the assay with HS 578T breast it was 114%; in the assay with NCI/ADR-RES ovarian, 105%; with T-47D breast, 27.9%; with BT-549 breast it was 53.3%. Moreover, the growth in the assay on MDA-MB-435 melanoma was 80%; with SW-620 colon, 29.1%; with MCF7 breast it was 40.8%; in the assay on HCT-116 colon, 28%; in the assay with HCC-2998 colon, 72.1%; in the assay on KM12 colon, 79.5%.

In the case of `FC(F)(F)c1ccc(-c2nc(-c3nc4cc(Cl)c(Cl)cc4[nH]3)c3ccccn23)cc1`, the growth in the assay with SR leukemia was 84.2%; with RPMI-8226 leukemia, 71.5%; in the assay with OVCAR-8 ovarian, 63.3%; with OVCAR-5 ovarian, 88.6%; in the assay with OVCAR-4 ovarian, 4.24% (active); with SK-OV-3 ovarian it was 38%. The growth with IGROV1 ovarian is 66.3%; in the assay with OVCAR-3 ovarian, 52.7%; in the assay on HS 578T breast it was 3.78% (active); in the assay on NCI/ADR-RES ovarian, 63.5%; with T-47D breast, 61.6%; with BT-549 breast, 88.2%. For the same compound, the growth in the assay on MDA-MB-435 melanoma is 73.4%; with SW-620 colon, 80%; with MCF7 breast, 48%; with HCT-116 colon it was 33.8%; in the assay on HCC-2998 colon, 83%; in the assay on KM12 colon, 52.8%.

Turning to `CCc1ccc(-c2nnc(COc3ccc(-c4nc5ccc(C)cc5[nH]4)cc3OC)o2)cc1`, the growth with SR leukemia is -31.5% (active); in the assay on RPMI-8226 leukemia, -6.63% (active); in the assay on OVCAR-8 ovarian, 39.9%; with OVCAR-5 ovarian, 92.4%; with OVCAR-4 ovarian it was -59.8% (active); in the assay on SK-OV-3 ovarian, 33.9%. Besides, the growth with IGROV1 ovarian is 64.4%; with OVCAR-3 ovarian, 41.7%; in the assay on HS 578T breast it was 28.2%; in the assay with NCI/ADR-RES ovarian, 42.1%; in the assay with T-47D breast it was 15%; in the assay on BT-549 breast, 38.8%. The growth with MDA-MB-435 melanoma is 36.8%; in the assay with SW-620 colon, 86.7%; with MCF7 breast, 30.6%; in the assay with HCT-116 colon, 37.1%; in the assay on HCC-2998 colon it was 97.9%; with KM12 colon, 50.9%.

For `O=CNc1c(Cl)cc2c(c1Cl)Cc1cc([N+](=O)[O-])ccc1-2`, the growth is 57% with SR leukemia; 13.9% in the assay with RPMI-8226 leukemia; 58.8% in the assay with OVCAR-8 ovarian; 82.3% in the assay with OVCAR-5 ovarian; 50.8% in the assay on OVCAR-4 ovarian; 68% with SK-OV-3 ovarian. The growth was 38.6% in the assay with IGROV1 ovarian; 41% with OVCAR-3 ovarian; 75.3% with HS 578T breast; 57.4% in the assay with NCI/ADR-RES ovarian; 30.6% in the assay with T-47D breast; 95.8% in the assay with BT-549 breast. The growth was 2.37% (active) in the assay on MDA-MB-435 melanoma; 41.4% with SW-620 colon; 15.3% in the assay with MCF7 breast; 6.23% (active) with HCT-116 colon; 92.5% in the assay on HCC-2998 colon; 25.6% with KM12 colon.

Take `O=C(O)CN1C(=O)C=CC1=O`: the growth with SR leukemia was 109%; with RPMI-8226 leukemia, 106%; in the assay with OVCAR-8 ovarian, 108%; with OVCAR-5 ovarian it was 101%; with OVCAR-4 ovarian, 115%; in the assay on SK-OV-3 ovarian it was 105%. Moreover, the growth in the assay with IGROV1 ovarian is 100%; in the assay on OVCAR-3 ovarian, 104%; in the assay with HS 578T breast it was 107%; in the assay on NCI/ADR-RES ovarian it was 111%; in the assay on T-47D breast, 101%; with BT-549 breast it was 114%. In addition, the growth with MDA-MB-435 melanoma was 106%; in the assay with SW-620 colon it was 107%; in the assay on MCF7 breast, 102%; with HCT-116 colon it was 107%; in the assay on HCC-2998 colon, 107%; with KM12 colon it was 102%.

`N#Cc1c2c([nH]c(=O)c1C(N)=O)CCCCC2`: the growth is 108% with SR leukemia; 103% in the assay on RPMI-8226 leukemia; 102% in the assay on OVCAR-8 ovarian; 97.2% with OVCAR-5 ovarian; 116% with OVCAR-4 ovarian; 91.6% in the assay on SK-OV-3 ovarian. In addition, the growth in the assay with IGROV1 ovarian was 102%; in the assay on OVCAR-3 ovarian, 113%; in the assay with HS 578T breast, 91.4%; in the assay with NCI/ADR-RES ovarian, 111%; in the assay on T-47D breast, 79.2%; with BT-549 breast, 100%. Besides, the growth in the assay on MDA-MB-435 melanoma was 108%; in the assay on SW-620 colon, 101%; with MCF7 breast, 103%; in the assay on HCT-116 colon, 91.8%; in the assay on HCC-2998 colon it was 111%; in the assay with KM12 colon, 106%.

As to `CC(C)(C)c1ccc(OCCCCCCN2CCNCC2)cc1`, the growth in the assay with SR leukemia is -8.37% (active); with RPMI-8226 leukemia, 0.146% (active); with OVCAR-8 ovarian it was 89.7%; in the assay on OVCAR-5 ovarian, 82.2%; in the assay with OVCAR-4 ovarian it was 72%; in the assay on SK-OV-3 ovarian it was 86.4%. Further, the growth with IGROV1 ovarian was 80.8%; with OVCAR-3 ovarian, 82.1%; in the assay with HS 578T breast, 72.4%; in the assay with NCI/ADR-RES ovarian it was 79.7%; with T-47D breast, 34.8%; with BT-549 breast it was 58.7%. Moreover, the growth in the assay with MDA-MB-435 melanoma is 68.3%; with SW-620 colon, 45.9%; in the assay on MCF7 breast, 17.5%; with HCT-116 colon it was 8.35% (active); with HCC-2998 colon, -47.1% (active); in the assay on KM12 colon, 51.1%.
